From PubChem BioAssay (NCI)
About 83,000 compounds went through this panel and 20% of them were active in at least one assay; those are over-represented in the sample as a whole.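 Cell lines were cultured in 96-well plates, exposed to a single compound concentration, and assessed for percent growth 48 hours later.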 A number with no mark means an inactive call. Activity calls are given as the source filed them. The calls were made as follows: active = growth percent below 10; inactive = the rest.

Tests used:
Test in all cases: NCI-60 one-dose screen, 48 h (100 = growth as untreated, 0 = no growth, -100 = all killed)
Details in all cases: 10 µM
RPMI-8226 leukemia = system: RPMI-8226 leukemia
OVCAR-8 ovarian = system: OVCAR-8 ovarian
OVCAR-5 ovarian = system: OVCAR-5 ovarian
OVCAR-4 ovarian = system: OVCAR-4 ovarian
SK-OV-3 ovarian = system: SK-OV-3 ovarian
IGROV1 ovarian = system: IGROV1 ovarian
OVCAR-3 ovarian = system: OVCAR-3 ovarian
HS 578T breast = system: HS 578T breast
NCI/ADR-RES ovarian = system: NCI/ADR-RES ovarian

`CN1C(=O)/C(=C/c2ccc3ncsc3c2)NC1=NC12CC3CC(CC(O)(C3)C1)C2` was tested, and the growth (RPMI-8226 leukemia) was -7.67% (active), the growth (OVCAR-8 ovarian) was 16% and the growth (OVCAR-5 ovarian) was 7.24% (active). For the same compound, the growth (OVCAR-4 ovarian) was 32%, the growth (SK-OV-3 ovarian) was 18.6% and the growth (IGROV1 ovarian) was 8.51% (active). For the same compound, the growth (OVCAR-3 ovarian) was 0.338% (active), the growth (HS 578T breast) was -10.5% (active) and the growth (NCI/ADR-RES ovarian) was 10.8%.

With `c1ccc(C(=C(c2ccc(OCCN3CCCCC3)cc2)c2ccc(OCCN3CCCCC3)cc2)C2CCCC2)cc1` the growth (RPMI-8226 leukemia) was -51.4% (active), the growth (OVCAR-8 ovarian) was -48.8% (active) and the growth (OVCAR-5 ovarian) was -22.5% (active). For the same compound, the growth (OVCAR-4 ovarian) was 1.48% (active), the growth (SK-OV-3 ovarian) was -45.3% (active) and the growth (IGROV1 ovarian) was -85.8% (active). The growth (OVCAR-3 ovarian) was -92.9% (active), the growth (HS 578T breast) was -9.63% (active) and the growth (NCI/ADR-RES ovarian) was 101%.

With `O=C(c1ccc(Cl)cc1)C1[C@H](c2ccccc2Br)[C@@H](c2ccccc2)NC12C(=O)Nc1ccccc12` (stereo partly specified) the growth (RPMI-8226 leukemia) was 12.3%, the growth (OVCAR-8 ovarian) was 27.4% and the growth (OVCAR-5 ovarian) was 4.22% (active). It also gave a growth (OVCAR-4 ovarian) of 25.9%, a growth (SK-OV-3 ovarian) of 35.9% and a growth (IGROV1 ovarian) of 31.3%. For the same compound, the growth (OVCAR-3 ovarian) was 10.5%, the growth (HS 578T breast) was 18% and the growth (NCI/ADR-RES ovarian) was -70% (active).

For `CN1CCN(c2ccc(C(=O)/C=C/c3ccc(C#N)cc3)cc2)CC1`, the growth (RPMI-8226 leukemia) was 5.21% (active), the growth (OVCAR-8 ovarian) was 92% and the growth (OVCAR-5 ovarian) was 127%. The growth (OVCAR-4 ovarian) was 85%, the growth (SK-OV-3 ovarian) was 86.6% and the growth (IGROV1 ovarian) was 68.1%. The growth (OVCAR-3 ovarian) was 79.9%, the growth (HS 578T breast) was 93.8% and the growth (NCI/ADR-RES ovarian) was 80.8%.

With `Nc1n[nH]c2cccc(C#Cc3cccc(NC(=O)Nc4cc(C(F)(F)F)cc(C(F)(F)F)c4)c3)c12` the growth (RPMI-8226 leukemia) was -16.3% (active), the growth (OVCAR-8 ovarian) was -5.59% (active) and the growth (OVCAR-5 ovarian) was -46% (active). For the same compound, the growth (OVCAR-4 ovarian) was -3.45% (active), the growth (SK-OV-3 ovarian) was -28.9% (active) and the growth (IGROV1 ovarian) was -66% (active). For the same compound, the growth (OVCAR-3 ovarian) was -20.4% (active), the growth (HS 578T breast) was -20.5% (active) and the growth (NCI/ADR-RES ovarian) was -48.9% (active).

`O=C(Nc1ccc(F)c(Cl)c1)c1cc(-c2ccc(F)cc2F)ccc1O` was tested, and the growth (RPMI-8226 leukemia) was -28.6% (active), the growth (OVCAR-8 ovarian) was 6.82% (active) and the growth (OVCAR-5 ovarian) was 0.459% (active). For the same compound, the growth (OVCAR-4 ovarian) was 12.9%, the growth (SK-OV-3 ovarian) was -5.38% (active) and the growth (IGROV1 ovarian) was 16.4%. For the same compound, the growth (OVCAR-3 ovarian) was 9.88% (active), the growth (HS 578T breast) was -3% (active) and the growth (NCI/ADR-RES ovarian) was -15.1% (active).

`COc1ccc(N(C)c2cc(C#N)nc3ccccc23)cc1N` showed a growth (RPMI-8226 leukemia) of 19.9%, a growth (OVCAR-8 ovarian) of 14.1% and a growth (OVCAR-5 ovarian) of 34.6%. It also gave a growth (OVCAR-4 ovarian) of 55%, a growth (SK-OV-3 ovarian) of 23.8% and a growth (IGROV1 ovarian) of 17.1%. For the same compound, the growth (OVCAR-3 ovarian) was 7.72% (active), the growth (HS 578T breast) was 36.9% and the growth (NCI/ADR-RES ovarian) was -31.7% (active).

`Cc1ccc(C(C)C)cc1NC(=O)c1ccccc1N(C)C` gave a growth (RPMI-8226 leukemia) of 72.6%, a growth (OVCAR-8 ovarian) of 101% and a growth (OVCAR-5 ovarian) of 86.6%. For the same compound, the growth (OVCAR-4 ovarian) was 90%, the growth (SK-OV-3 ovarian) was 93.7% and the growth (IGROV1 ovarian) was 88.6%. For the same compound, the growth (OVCAR-3 ovarian) was 103%, the growth (HS 578T breast) was 110% and the growth (NCI/ADR-RES ovarian) was 74.6%.

With `O=C(c1ccc(Cl)cc1)C1[C@H](c2ccccc2Br)[C@@H](c2ccccc2)NC12C(=O)Nc1ccc(Cl)cc12` (stereo partly specified) the growth (RPMI-8226 leukemia) was 10.8%, the growth (OVCAR-8 ovarian) was 24.2% and the growth (OVCAR-5 ovarian) was 20.8%. It also gave a growth (OVCAR-4 ovarian) of 27%, a growth (SK-OV-3 ovarian) of 42.9% and a growth (IGROV1 ovarian) of 17.7%. For the same compound, the growth (OVCAR-3 ovarian) was 4.76% (active), the growth (HS 578T breast) was 27.6% and the growth (NCI/ADR-RES ovarian) was -60.1% (active).

In the case of `O=C(Nc1ccncc1)c1ccc(-n2c(=O)[nH]c3ccccc3c2=O)cc1`, the growth (RPMI-8226 leukemia) is reported as 100%, the growth (OVCAR-8 ovarian) is reported as 96% and the growth (OVCAR-5 ovarian) is reported as 100%. The growth (OVCAR-4 ovarian) was 93.3%, the growth (SK-OV-3 ovarian) was 99.3% and the growth (IGROV1 ovarian) was 107%. For the same compound, the growth (OVCAR-3 ovarian) was 113%, the growth (HS 578T breast) was 92.4% and the growth (NCI/ADR-RES ovarian) was 103%.

In the case of `CC1=C2C(=C[C@@](C)(CO)[C@@H]2O)/C(=N\N)[C@](C)(O)C12CC2`, the growth (RPMI-8226 leukemia) is reported as 56.2%, the growth (OVCAR-8 ovarian) is reported as 1.18% (active) and the growth (OVCAR-5 ovarian) is reported as -42.8% (active). For the same compound, the growth (OVCAR-4 ovarian) was -21.7% (active), the growth (SK-OV-3 ovarian) was -24.7% (active) and the growth (IGROV1 ovarian) was -11.3% (active). For the same compound, the growth (OVCAR-3 ovarian) was -24.4% (active), the growth (HS 578T breast) was -12.5% (active) and the growth (NCI/ADR-RES ovarian) was -43.2% (active).

In the case of `Clc1ccc(/C=N/Nc2ncnc3sc4c(c23)CCN(Cc2ccccc2)C4)cc1`, the growth (RPMI-8226 leukemia) is reported as 14%, the growth (OVCAR-8 ovarian) is reported as -56.2% (active) and the growth (OVCAR-5 ovarian) is reported as -18.8% (active). The growth (OVCAR-4 ovarian) was -75.9% (active), the growth (SK-OV-3 ovarian) was 30.3% and the growth (IGROV1 ovarian) was 34.4%. The growth (OVCAR-3 ovarian) was -79.9% (active), the growth (HS 578T breast) was -11% (active) and the growth (NCI/ADR-RES ovarian) was -55.2% (active).

`CN1CCN(Cc2ccc(C(=O)Nc3cccc(Nc4ccc5cc(O)ccc5n4)c3)cc2C(F)(F)F)CC1` was tested, and the growth (RPMI-8226 leukemia) was -51.3% (active), the growth (OVCAR-8 ovarian) was 4.28% (active) and the growth (OVCAR-5 ovarian) was -25% (active). For the same compound, the growth (OVCAR-4 ovarian) was 6.75% (active), the growth (SK-OV-3 ovarian) was 26.3% and the growth (IGROV1 ovarian) was -37.8% (active). The growth (OVCAR-3 ovarian) was -58.9% (active), the growth (HS 578T breast) was -2.79% (active) and the growth (NCI/ADR-RES ovarian) was 28.6%.

For `COc1cccc(-c2nn(-c3ccccc3)cc2-c2ccnc(NCCCNC(=O)Nc3ccc(F)cc3)c2)c1`, the growth (RPMI-8226 leukemia) was -27.4% (active), the growth (OVCAR-8 ovarian) was 11.1% and the growth (OVCAR-5 ovarian) was 27.1%. The growth (OVCAR-4 ovarian) was 22.8%, the growth (SK-OV-3 ovarian) was 3.71% (active) and the growth (IGROV1 ovarian) was 15.8%. For the same compound, the growth (OVCAR-3 ovarian) was 28.4%, the growth (HS 578T breast) was -3.48% (active) and the growth (NCI/ADR-RES ovarian) was -35.6% (active).
